Reference: PubChem BioAssay AID1159580 (chemical genetic matrix, 2015)
Hit rate of the full screen: of about 5,500 compounds, about 2,000 (36%) were called active. Not shown: some 18% with an inconclusive outcome. Rule as the data show it: active = normalized growth mostly below about 0.91 (no sharp cut-off); inconclusive = no clear call, values can overlap the other calls; inactive = mostly above about 0.92. Some of the results follow.

Assay: chemical genetic growth profiling, strain panel (AID 1159580);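 also: tested at 20 µM; growth read once vehicle control cultures reached saturation at 30 °C; 1 = growth at the plate median or of vehicle wells; lower values mean less growth of the strain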
Details: growth OD
[1] = S. cerevisiae deletion strains, locus YAL013W, strain DEP1, hits give low values
[2] = S. cerevisiae deletion strains, locus YBR229C, strain ROT2, hits give low values
[3] = S. cerevisiae deletion strains, locus YDL101C, strain DUN1, hits give low values
[4] = S. cerevisiae deletion strains, locus YDR150W, strain NUM1, hits give low values
[5] = S. cerevisiae deletion strains, locus YEL061C, strain CIN8, hits give low values
[6] = S. cerevisiae deletion strains, locus YGR078C, strain PAC10, hits give low values
[7] = S. cerevisiae deletion strains, locus YGR229C, strain SMI1, hits give low values
[8] = S. cerevisiae deletion strains, locus YHR030C, strain SLT2, hits give low values
[9] = S. cerevisiae deletion strains, locus YHR087W, strain rtc3, hits give low values
[10] = S. cerevisiae deletion strains, locus YJL187C, strain SWE1, hits give low values
[11] = S. cerevisiae deletion strains, locus YJR043C, strain POL32, hits give low values
[12] = S. cerevisiae deletion strains, locus YJR075W, strain HOC1, hits give low values
[13] = S. cerevisiae deletion strains, locus YKL190W, strain CNB1, hits give low values
[14] = S. cerevisiae deletion strains, locus YLR039C, strain RIC1, hits give low values
[15] = S. cerevisiae deletion strains, locus YLR058C, strain SHM2 (second series), hits give low values
[16] = S. cerevisiae deletion strains, locus YLR085C, strain ARP6, hits give low values
[17] = S. cerevisiae deletion strains, locus YLR262C, strain YPT6, hits give low values
[18] = S. cerevisiae deletion strains, locus YML094W, strain GIM5, hits give low values
[19] = S. cerevisiae deletion strains, locus YMR219W, strain ESC1, hits give low values
[20] = S. cerevisiae deletion strains, locus YMR263W, strain SAP30, hits give low values
[21] = S. cerevisiae deletion strains, locus YNL153C, strain GIM3, hits give low values
[22] = S. cerevisiae deletion strains, locus YNL298W, strain CLA4 (second series), hits give low values
[23] = S. cerevisiae deletion strains, locus YNL322C, strain KRE1, hits give low values
[24] = S. cerevisiae deletion strains, locus YNR030W, strain Alg12, hits give low values
[25] = S. cerevisiae deletion strains, locus YPL055C, strain LGE1, hits give low values
[26] = S. cerevisiae deletion strains, locus YPL241C, strain CIN2, hits give low values
[27] = S. cerevisiae deletion strains, locus YPR135W, strain CTF4, hits give low values
[28] = S. cerevisiae strains, strain wild type, hits give low values
[29] = S. cerevisiae deletion strains, locus YMR307W, strain GAS1, hits give low values
[30] = S. cerevisiae deletion strains, locus YAL040C, strain CLN3, hits give low values
[31] = S. cerevisiae deletion strains, locus YDR363W, strain ESC2, hits give low values
[32] = S. cerevisiae deletion strains, locus YER002W, strain NOP16, hits give low values
[33] = S. cerevisiae deletion strains, locus YNL197C, strain WHI3, hits give low values
[34] = S. cerevisiae deletion strains, locus YNL224C, strain SQS1, hits give low values
[35] = S. cerevisiae deletion strains, locus YOR083W, strain WHI5 (second series), hits give low values
[36] = S. cerevisiae deletion strains, locus YNL128W, strain TEP1, hits give low values

Measured: normalized growth

COc1cccc(NC(N)=S)c1
inactive: [1] 1.02 | [2] 1.01 | [3] 1.02 | [4] 0.992 | [5] 1.01 | [6] 1.01 | [7] 0.993 | [8] 1.08 | [9] 0.997 | [10] 1.01 | [11] 1.01 | [12] 0.991 | [13] 0.985 | [14] 1.03 | [15] 1.03 | [16] 1.02 | [17] 1.05 | [18] 1 | [19] 1.01 | [20] 1.01 | [21] 0.998 | [22] 1.03 | [23] 0.995 | [24] 1.01 | S. cerevisiae deletion strains, locus YOL006C, strain TOP1, hits give low values 1.05 | [25] 0.984 | [26] 0.964 | [27] 1.12 | [28] 0.993

COc1cccc(Nc2nc3ccccc3s2)c1
inactive: [4] 0.877
active: [1] 0.728 | [2] 0.709 | [3] 0.724 | [5] 0.533 | [6] 0.827 | [8] 0.112 | [9] 0.688 | [10] 0.682 | [11] 0.856 | [12] 0.711 | [14] 0.163 | [15] 0.914 | [16] 0.138 | [17] 0.187 | [18] 0.66 | [19] 0.804 | [20] 0.795 | [29] 0.208 | [21] 0.799 | [22] 0.421 | [23] 0.943 | [24] 0.575 | [25] 0.548 | [26] 0.485 | [27] 0.264 | [28] 0.598

c1cc(CN2CCCCC2)cc(OCCCNc2nc3ccccc3s2)c1
inactive: [1] 1 | [30] 0.908 | S. cerevisiae deletion strains, locus YCL061C, strain MRC1 (second series), hits give low values 1.01 | [4] 1.02 | [31] 0.997 | [32] 0.936 | [20] 1.01 | [29] 1.01 | [33] 1.04 | [34] 1.06 | [23] 0.992 | [35] 1.03

Cc1cccc(C(=O)c2ccccc2C(=O)O)c1
inactive: [1] 1.01 | [2] 1.02 | [3] 1 | [4] 0.905 | [5] 1.01 | [6] 0.997 | [8] 1.06 | [9] 1.01 | [10] 0.998 | [11] 1.02 | [12] 1 | [13] 0.997 | [14] 0.986 | [15] 1.01 | [16] 1.03 | [17] 0.984 | [18] 1.01 | [19] 1.01 | [20] 0.991 | [36] 1.01 | [21] 1.02 | [22] 1.04 | [23] 0.993 | [24] 1.01 | [25] 1.02 | [26] 1.01 | [27] 1.02

COc1cccc(C(=O)N/N=C(/C)c2ccccc2O)c1
active: [8] 0.466 | [13] 0.802 | [14] 0.618 | [16] 0.395 | [17] 0.625 | [18] 0.817 | [29] 0.537 | [36] 0.871 | [22] 0.805 | [24] 0.759 | [26] 0.791 | [27] 0.592 | [28] 0.777
inactive: [1] 0.975 | [2] 0.961 | S. cerevisiae deletion strains, locus YCL061C, strain MRC1, hits give low values 0.915 | [3] 0.93 | [4] 0.92 | [5] 0.982 | [6] 0.955 | [9] 0.981 | [11] 0.958 | [12] 0.969 | [15] 0.994 | [19] 0.987 | [20] 0.969 | [21] 0.973 | [23] 0.985 | [25] 0.991

COc1cccc(C(=O)NCCN2CCN(c3ccc(Cl)cc3)CC2)c1
inactive: [30] 0.992 | [4] 1.01 | [31] 1.01 | [32] 1.02 | [6] 1.01 | [7] 1 | [29] 1.01 | [21] 1.01 | S. cerevisiae deletion strains, locus YNL175C, strain NOP13, hits give low values 1.03 | [33] 1.01 | [34] 1.03 | [35] 1.03 | [26] 1.01

CC(=O)c1ccccc1C(=O)c1ccc(C(C)(C)C)cc1
inactive: S. cerevisiae deletion strains, locus YAR019C, strain CDC15, hits give low values 0.961 | S. cerevisiae deletion strains, locus YBL105C, strain PKC1, hits give low values 0.961 | S. cerevisiae deletion strains, locus YBR135W, strain CKS1, hits give low values 0.957 | S. cerevisiae deletion strains, locus YBR136W, strain MEC1, hits give low values 0.96 | S. cerevisiae deletion strains, locus YBR160W, strain CDC28, hits give low values 0.959 | S. cerevisiae deletion strains, locus YDL017W, strain CDC7, hits give low values 0.956 | S. cerevisiae deletion strains, locus YDL028C, strain MPS1, hits give low values 0.961 | [3] 0.95 | S. cerevisiae deletion strains, locus YDL108W, strain KIN28, hits give low values 0.964 | S. cerevisiae deletion strains, locus YDL132W, strain cdc53, hits give low values 0.958 | S. cerevisiae deletion strains, locus YDL214C, strain PRR2, hits give low values 0.969 | S. cerevisiae deletion strains, locus YDR052C, strain DBF4, hits give low values 0.964 | S. cerevisiae deletion strains, locus YDR054C, strain cdc34, hits give low values 0.957 | S. cerevisiae deletion strains, locus YDR226W, strain ADK1, hits give low values 0.96 | S. cerevisiae deletion strains, locus YDR477W, strain SNF1, hits give low values 0.969 | S. cerevisiae deletion strains, locus YER123W, strain YCK3, hits give low values 0.982 | S. cerevisiae deletion strains, locus YER133W, strain GLC7, hits give low values 0.953 | S. cerevisiae deletion strains, locus YFL009W, strain cdc4, hits give low values 0.953 | S. cerevisiae deletion strains, locus YFL029C, strain CAK1, hits give low values 0.953 | S. cerevisiae deletion strains, locus YFR003C, strain YPI1, hits give low values 0.961 | S. cerevisiae deletion strains, locus YFR019W, strain FAB1, hits give low values 0.981 | S. cerevisiae deletion strains, locus YFR028C, strain CDC14, hits give low values 0.965 | S. cerevisiae deletion strains, locus YGR040W, strain KSS1, hits give low values 0.967 | S. cerevisiae deletion strains, locus YGR052W, strain FMP48, hits give low values 0.992 | S. cerevisiae deletion strains, locus YGR092W, strain DBF2, hits give low values 0.954 | [8] 0.855 | S. cerevisiae deletion strains, locus YHR079C, strain IRE1, hits give low values 0.918 | S. cerevisiae deletion strains, locus YHR082C, strain KSP1, hits give low values 1.07 | S. cerevisiae deletion strains, locus YHR205W, strain SCH9, hits give low values 1 | S. cerevisiae deletion strains, locus YIL147C, strain SLN1, hits give low values 0.961 | S. cerevisiae deletion strains, locus YJL095W, strain BCK1, hits give low values 0.999 | S. cerevisiae deletion strains, locus YJL128C, strain PBS2, hits give low values 0.918 | S. cerevisiae deletion strains, locus YJL157C, strain FAR1, hits give low values 0.984 | S. cerevisiae deletion strains, locus YJR016C, strain ILV3, hits give low values 0.969 | S. cerevisiae deletion strains, locus YJR066W, strain TOR1 (second series), hits give low values 0.989 | S. cerevisiae deletion strains, locus YJR066W, strain TOR1, hits give low values 1.04 | S. cerevisiae deletion strains, locus YKL048C, strain ELM1, hits give low values 0.939 | S. cerevisiae deletion strains, locus YKL067W, strain YNK1, hits give low values 0.967 | S. cerevisiae deletion strains, locus YKL101W, strain HSL1, hits give low values 0.976 | S. cerevisiae deletion strains, locus YKL193C, strain SDS22, hits give low values 0.961 | S. cerevisiae deletion strains, locus YKL203C, strain TOR2, hits give low values 0.989 | S. cerevisiae deletion strains, locus YLR133W, strain CKI1, hits give low values 0.986 | S. cerevisiae deletion strains, locus YLR403W, strain SFP1, hits give low values 0.985 | S. cerevisiae deletion strains, locus YML070W, strain DAK1, hits give low values 0.953 | S. cerevisiae deletion strains, locus YMR001C, strain CDC5, hits give low values 0.959 | S. cerevisiae deletion strains, locus YMR205C, strain PFK2 (second series), hits give low values 0.981 | S. cerevisiae deletion strains, locus YMR277W, strain FCP1, hits give low values 0.963 | S. cerevisiae deletion strains, locus YNL006W, strain LST8, hits give low values 0.954 | S. cerevisiae deletion strains, locus YNL020C, strain ARK1, hits give low values 0.99 | S. cerevisiae deletion strains, locus YNL161W, strain CBK1, hits give low values 0.959 | S. cerevisiae deletion strains, locus YNL183C, strain NPR1, hits give low values 1 | S. cerevisiae deletion strains, locus YNL207W, strain RIO2, hits give low values 0.958 | S. cerevisiae deletion strains, locus YNL222W, strain SSU72, hits give low values 0.966 | S. cerevisiae deletion strains, locus YNL307C, strain MCK1 (second series), hits give low values 0.975 | S. cerevisiae deletion strains, locus YOL078W, strain AVO1, hits give low values 0.967 | S. cerevisiae deletion strains, locus YOL136C, strain PFK27, hits give low values 0.98 | S. cerevisiae deletion strains, locus YOR061W, strain CKA2, hits give low values 0.975 | S. cerevisiae deletion strains, locus YOR119C, strain RIO1, hits give low values 1.02 | S. cerevisiae deletion strains, locus YOR231W, strain MKK1, hits give low values 0.949 | S. cerevisiae deletion strains, locus YOR329C, strain SCD5, hits give low values 0.961 | S. cerevisiae deletion strains, locus YPL031C, strain PHO85, hits give low values 0.961 | S. cerevisiae deletion strains, locus YPL153C, strain RAD53, hits give low values 0.953 | S. cerevisiae deletion strains, locus YPL204W, strain HRR25, hits give low values 0.96 | S. cerevisiae deletion strains, locus YPL209C, strain IPL1, hits give low values 0.959 | S. cerevisiae deletion strains, locus YPR025C, strain CCL1, hits give low values 0.96 | S. cerevisiae deletion strains, locus YPR106W, strain ISR1, hits give low values 0.969 | S. cerevisiae deletion strains, locus YPR111W, strain DBF20, hits give low values 0.946 | S. cerevisiae deletion strains, strain NNK1, hits give low values 0.96 | S. cerevisiae deletion strains, strain TSCII, hits give low values 0.955
active: S. cerevisiae deletion strains, locus YLR113W, strain HOG1, hits give low values 0.761 | S. cerevisiae deletion strains, locus YPL256C, strain CLN2, hits give low values 0.85
